# Sampled rows, rich in hits. Any-hit rate of the full collection: about 1.8%.
# Exocytosis inh: blocks lytic granule exocytosis; TALL-104 LAMP-1 surface exposure, flow cytometry; cells stimulated with thapsigargin and PMA; inhibition, % at 10 µM; 360,000 tested, 0.66% active; AID 651702;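 active means inhibition above about 55%, limit read from the data; inconclusive means no clear call, values can overlap the other calls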
# Myeloid diff MLP: compounds promoting myeloid differentiation | ER-HoxA9 myeloid progenitors, lysozyme-GFP differentiation, flow cytometry | calls only at 10 µM | 360,000 tested, 1% active | AID 624256;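 active means normalized GFP-positive differentiation at or above the plate's own cutoff, the solvent-only control mean plus 3 SD; inconclusive means no clear call, values can overlap the other calls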;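 further: cells exposed to compound for four days before flow analysis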
# ABCB6 inh 2: inhibitors of human ABC transporter ABCB6; K562-ABCB6 porphyrin accumulation, flow cytometry, 1 h; active compounds read low; fluorescence ratio to DMSO, % at 10 µM; 360,000 tested, 0.19% active; AID 602162;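 active means fluorescence ratio to DMSO below 75%, the collection mean minus 3 SD; inconclusive means too few cells collected in the well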;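 further: signal is porphyrin accumulated inside mitochondria; 100% equals median channel fluorescence of DMSO control wells; lower ratio means ABCB6 inhibition with less porphyrin fluorescence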
# Target sequence (Q9NP58 whole entry, looked up): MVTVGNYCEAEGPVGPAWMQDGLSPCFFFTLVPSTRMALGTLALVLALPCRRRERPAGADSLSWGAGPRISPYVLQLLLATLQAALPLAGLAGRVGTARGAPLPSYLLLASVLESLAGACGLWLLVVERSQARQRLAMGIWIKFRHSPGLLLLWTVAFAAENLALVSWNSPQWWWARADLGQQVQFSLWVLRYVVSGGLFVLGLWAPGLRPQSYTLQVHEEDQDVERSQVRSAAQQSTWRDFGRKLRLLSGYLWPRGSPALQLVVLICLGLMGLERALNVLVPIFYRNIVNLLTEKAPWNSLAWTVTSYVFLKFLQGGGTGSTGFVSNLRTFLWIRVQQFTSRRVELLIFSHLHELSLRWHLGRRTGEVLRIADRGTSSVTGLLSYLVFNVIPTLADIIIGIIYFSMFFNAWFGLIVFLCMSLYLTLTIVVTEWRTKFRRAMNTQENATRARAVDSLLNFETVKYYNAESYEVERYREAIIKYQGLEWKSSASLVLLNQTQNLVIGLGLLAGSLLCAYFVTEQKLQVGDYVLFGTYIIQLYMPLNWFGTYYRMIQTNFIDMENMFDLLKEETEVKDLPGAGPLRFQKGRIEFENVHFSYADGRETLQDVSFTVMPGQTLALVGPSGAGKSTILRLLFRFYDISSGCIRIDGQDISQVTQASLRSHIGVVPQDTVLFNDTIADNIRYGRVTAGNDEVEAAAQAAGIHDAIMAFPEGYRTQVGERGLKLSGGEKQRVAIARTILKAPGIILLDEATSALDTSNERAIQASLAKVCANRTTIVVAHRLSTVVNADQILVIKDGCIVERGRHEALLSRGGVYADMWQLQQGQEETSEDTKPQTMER
# Myeloid diff: promotes myeloid progenitor differentiation; calls only; ER-HoxA9 myeloid progenitors, GFP/Mac1 double-positive flow; 2,300 tested, 2% active; shares compounds with Myeloid diff MLP; AID 651706;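 active means share of green or green-and-red cells above 9 and 9% in run 1 or 4 and 3% in run 2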
# GFP autofluor: flagged as fluorescent in myeloid differentiation counter-screen; shares compounds with Myeloid diff MLP; ER-HoxA9 myeloid progenitors, no estrogen, GFP autofluorescence flow cytometry; vehicle wells 0%, positive control 100%; fluorescence response, % (concentration not given with the values); 2,300 tested, 7.4% active; AID 651707;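 active means over 5% cells positive for green fluorescent reporter, or over 2% positive for both it and APC stain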;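 further: range taken on the double positive population between DMSO and positive control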
# The depositor's hits bear a star; i = inactive; ? = inconclusive; . = no result given; + = active, no number; ! = repeats disagree.
SMILES,Exocytosis inh,Myeloid diff MLP,ABCB6 inh 2,Myeloid diff,GFP autofluor
O=C(COC(=O)c1cccc(Br)c1)NC1CCCCCCC1,-2,i,94,.,.
CCCCCCCC/C=C\CCCCCCCC(=O)O,3,i,108,.,.
O=C(NCCCN1CCOCC1)C1Cc2c(ccc3ccccc23)O1 (stereo unspecified),2,i,109,.,.
CN(C)C(=O)c1ccc(NC(=O)c2cccc(-n3cnnn3)c2)cc1,0,i,94,.,.
COc1cc2[nH]c(=O)n(CCCC(=O)N3CC=C(c4ccccc4)CC3)c(=O)c2cc1OC,-1,+,95,i,0
COc1ccc(NC(=O)CSc2nnc(-c3cccs3)n2N)c(OC)c1,8,i,96,.,.
CCC(C(=O)OCC(=O)N1C(C)CCCC1C)c1ccccc1 (stereo unspecified),-9,i,251,i,0
O=C(O)C1CCCC2CN3CCc4c([nH]c5ccccc45)C3C(O)C21 (stereo unspecified),-1,i,99,i,1
CCN(Cc1ccccc1)C(=O)C1CCN(C/C(C)=C/c2ccccc2)CC1,-4,i,99,i,0
NS(=O)(=O)c1ccc(CNC(=S)NCc2ccc(F)cc2)cc1,-6,i,94,.,.
COc1cccc2c1OC[C@@H](CO)[C@H]2N(C)C(=O)Nc1ccc(Cl)cc1Cl,-3,i,95,i,0
O=C(CCCn1c(=S)[nH]c2cc3c(cc2c1=O)OCO3)N1CCN(c2ncccn2)CC1,-1,i,105,i,0
CCS(=O)(=O)N1CCC(C(=O)Oc2ccc(C)c(C)c2)CC1,4,i,94,.,.
CCOc1ccc(NS(=O)(=O)c2ccc(NS(=O)(=O)c3ccccc3)cc2)cc1,-5,i,100,i,0
O=C(CCC1CCCCC1)NNC(=O)NC12CC3CC(CC(C3)C1)C2,2,i,108,.,.
C[C@H](c1ccccc1)N1C[C@H](COCc2ccccc2)Oc2cc(N3CC[C@@H](O)C3)ccc2S1(=O)=O,3,i,97,.,.
O=C(N[C@H](CO)Cc1ccccc1)c1ccco1,-6,i,94,.,.
Cc1cc(C)c2[nH]c(C(=O)Nc3ccc(F)cc3Br)cc2c1,-22,i,98,.,.
COc1ccc(C(=O)Nn2cnc3scc(-c4cccs4)c3c2=O)c(O)c1,0,i,102,i,0
COc1ccc(Nc2cc(Nc3cccc(OC)c3)ncn2)cc1,20,i,93,.,.
CC(Sc1nnc(NCc2ccccc2)s1)C(=O)Nc1ccc2c(c1)C(=O)c1ccccc1C2=O (stereo unspecified),-1,i,107,.,.
Cc1ccc(CC(=O)Nc2ccc(S(=O)(=O)Nc3nccc(C)n3)cc2)cc1,-9,i,102,i,1
O=C(N/C(=C/c1ccc(Br)cc1)C(=O)N1CCCCC1)c1ccccc1F,1,i,102,.,.
O=C(/C=C/c1ccccc1Cl)Nc1ccncc1,-1,+,93,i,0
CC(C)C[C@H](NC(=O)C1CCN(S(=O)(=O)c2ccccc2)CC1)C(=O)NCc1ccncc1,1,i,99,.,.
SMILES,Exocytosis inh,Myeloid diff MLP,ABCB6 inh 2,Myeloid diff,GFP autofluor
CC1=[N+](CC(=O)c2ccccc2)CCn2cccc21,-1,+,117,i,1
COc1ccc(NC(=O)N(C)C[C@H]2Oc3ccc(NC(=O)CCN4CCOCC4)cc3C(=O)N([C@H](C)CO)C[C@@H]2C)cc1,2,i,90,i,3
COc1cc(O)c(C(CC(=O)N2CCOCC2)c2cc(OC)c(OC)c(OC)c2)c(OC)c1 (stereo unspecified),4,i,98,.,.
CCCCCCCCNC(=S)NCCN1CCCCC1,-1,i,91,i,0
COc1ccc(-n2c(N)c(C(=O)NCc3ccco3)c3nc4ccccc4nc32)cc1OC,-1,+,102,i,0
COc1ccc(C(=O)Nc2ccc(Cl)c(S(=O)(=O)Nc3ccccc3OC)c2)cc1,13,i,96,.,.
O=c1c(C(c2ccc(Br)cc2)c2c(O)nc3n(c2=O)CCCS3)c(O)nc2n1CCCS2,0,i,99,.,.
CN(C)c1ccc(/C=N/N=C2/NC(=O)/C(=C/c3ccc([N+](=O)[O-])cc3)S2)cc1,3,+,269,i,95*
COc1cc(C(O)c2nc(-c3ccc(F)cc3OC)cs2)ccc1F (stereo unspecified),19,i,93,.,.
CN(C)C(=O)CCc1ccc2c3c([nH]c2c1)[C@]1(C)[C@@H](C(=O)N2CCOCC2)C[C@H](CC(=O)NCCCn2ccnc2)C(=O)N1CC3,-1,i,95,.,.
Cc1ccc(NC(=O)CN(C)C(=O)Cn2c(=O)oc3ccccc32)cc1,5,i,108,.,.
COc1ccc(NC(=O)c2sccc2SCc2cccc(C(F)(F)F)c2)cc1,13,i,93,i,0
CCc1c(-c2ccccc2F)ncn1Cc1cccc(-c2ccccc2)c1,13,i,.,i,2
CC[N+](C)(CC)CCC(c1ccccc1)C1CCCCC1 (stereo unspecified),1,i,110,i,0
CSc1ccc(CCNC(=O)CN2C(=O)CCSc3ccccc32)cc1,2,i,96,.,.
Cc1ccc(N2C(=O)c3ccccc3C2=O)cc1,-2,i,99,.,.
CC(C)c1cc(N2CCN(C(=O)c3ccco3)CC2)n2c(nc3ccccc32)c1C#N,4,i,97,.,.
CC(C)Cn1c(=O)c(C(=O)Nc2cnccn2)c(O)c2ccccc21,3,i,93,.,.
COc1ccc(CN2CCC2(C)C(=O)Nc2ccc(OC)c(OC)c2)cc1 (stereo unspecified),-10,i,99,.,.
O=C(CSc1nc2nn(-c3ccccc3)c(=O)c-2c2n1CCCCC2)Nc1ccc(OC(F)F)cc1,-18,i,92,.,.
COc1ccc(-c2csc(C(O)c3ccc(F)c(F)c3)n2)cn1 (stereo unspecified),-1,+,96,i,1
CN1C(=S)N(c2cccnc2)C(=O)/C1=C\c1ccc(N(C)C)cc1,0,+,133,i,3
COC(=O)C1CN(C(=O)COc2cccc(C)c2C)c2ccccc2O1 (stereo unspecified),5,i,97,.,.
O=c1[nH]c(COc2ccccc2)nc2ccccc12,-12,i,94,.,.
Cc1ccc(-n2nc3ccc(N)cc3n2)cc1Cl,-14,i,103,.,.
SMILES,Exocytosis inh,Myeloid diff MLP,ABCB6 inh 2,Myeloid diff,GFP autofluor
Cc1cc(C)n2nc3nc4c(cc3c2n1)CCCC4,6,i,126,i,0
O=C(Cn1c(CO)nc2ccccc21)NCc1ccc2c(c1)OCO2,5,i,107,.,.
Cc1ccc(NC(=O)COC(=O)c2ccco2)cc1S(=O)(=O)N1CCOCC1,0,i,91,.,.
CCN(CC)S(=O)(=O)c1ccc(NC(=O)C2CC(=O)N(c3ccc4c(c3)OCCO4)C2)cc1 (stereo unspecified),-7,i,96,.,.
Cn1nccc1C(=O)Nc1sc2c(c1C(N)=O)CCCC2,-3,i,99,i,0
Brc1cccc(C=Nc2cccc3ncccc23)c1,16,i,105,.,.
Cc1ccc(C)c(NC(=O)c2cc(-c3cc(C)c(C)cc3O)n[nH]2)c1,1,i,99,.,.

# High-throughput results: PubChem, NMMLSC
